Measured values from PubChem BioAssay (NCATS).
Results filed as inconclusive are left out. Calls of active or inactive are those of the source. The call rests on the fitted dose curve; in most records, active means well fitted curve in the direction sought with a large enough effect; inconclusive means small, poorly fitted or top-dose-only effect, or another doubt; inactive means no such curve, though single readings can be large; an effect the other way counts as inactive or inconclusive.

How the values were obtained:
NIH3T3 = assay: qHTS assay to identify novel small-molecules to repurpose for Merkel cell carcinoma treatment (AID 1296009); details: MCC and control cell lines, CellTiter-Glo viability, 72 h; at 44.8 µM (top of the series) unless noted; further: nearly all actives have a fitted effect of over 60% in size
In short: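 After compound transfer in DMSO, plates were kept 72 hr at 37 degree celsius. Luminescent ATP signal from CellTiter-Glo served as viability measure, normalized against DMSO and no-cell controls.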

C33A = assay: Primary qHTS to identify gynecologic anti-cancer compounds using libraries of approved drugs and bioactive compounds (AID 1345084); details: Gynecologic cancer cell panel viability, ATPlite luminescence, 48 h; series mostly up to 57.5 µM; further: nearly all actives have a fitted effect of over 55% in size; further: potency means the concentration at half of the fitted maximal effect; on activity change, negative = cytotoxicity: on the % scale 0 is the no-effect control and ±100 the full control effect
In short: (§1)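 Luminescence from the ATPlite ATP-monitoring reagent indicates viable cell number; lower signal means cytotoxicity. Cells received compound 16 h after seeding and were exposed for 48 h across five concentrations.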

CAOV3 = assay: as above; details: Gynecologic cancer cell panel viability, ATPlite luminescence, 48 h; series mostly up to 57.5 µM
In short: as §1

CASKI = assay: as above; details: Gynecologic cancer cell panel viability, ATPlite luminescence, 48 h; series mostly up to 57.5 µM
In short: as §1

Es-2 = assay: as above; details: Gynecologic cancer cell panel viability, ATPlite luminescence, 48 h; series mostly up to 57.5 µM
In short: as §1

Hek293T = assay: as above; details: Gynecologic cancer cell panel viability, ATPlite luminescence, 48 h, control line for the selectivity index; series mostly up to 57.5 µM
In short: as §1

JEG-3 = assay: as above; details: Gynecologic cancer cell panel viability, ATPlite luminescence, 48 h; series mostly up to 57.5 µM
In short: as §1

OV90 = assay: as above; details: Gynecologic cancer cell panel viability, ATPlite luminescence, 48 h; series mostly up to 57.5 µM
In short: as §1

PA-1 = assay: as above; details: Gynecologic cancer cell panel viability, ATPlite luminescence, 48 h; series mostly up to 57.5 µM
In short: as §1

SKOV3 = assay: as above; details: Gynecologic cancer cell panel viability, ATPlite luminescence, 48 h; series mostly up to 57.5 µM
In short: as §1

Tov-21-G = assay: as above; details: Gynecologic cancer cell panel viability, ATPlite luminescence, 48 h; series mostly up to 57.5 µM
In short: as §1

Tov112D = assay: as above; details: Gynecologic cancer cell panel viability, ATPlite luminescence, 48 h; series mostly up to 57.5 µM
In short: as §1

HeLa = assay: as above; details: Gynecologic cancer cell panel viability, ATPlite luminescence, 48 h; series mostly up to 57.5 µM
In short: as §1

C=C1[C@H](OC(C)=O)[C@H]2[C@@H](OC(C)=O)C(C)C[C@]2(OC(C)=O)C(=O)[C@H](C)/C=C/C(C)(C)C(=O)[C@H](OC(=O)C(C)C)[C@H]1OC(C)=O (some centres not stated)
inactive: outcome (NIH3T3) inactive [at 17.4 µM] | Potency (C33A) | Potency (CAOV3) | outcome (CASKI) | Potency (Es-2) | Potency (Hek293T) | Potency (JEG-3) | Potency (OV90) | Potency (PA-1) | Potency (SKOV3) | Potency (Tov-21-G) | Potency (Tov112D)

CC1(C)C2CC[C@@]34CC(CC[C@H]3[C@]2(C)CC[C@@H]1O[C@@H]1O[C@H](CO)[C@@H](O)[C@H](O)[C@H]1O)[C@](C)(O)C4 (some centres not stated)
inactive: outcome (NIH3T3) inactive [at 17.4 µM] | Potency (C33A) | outcome (CASKI) | Potency (Es-2) | Potency (HeLa) | Potency (Hek293T) | Potency (JEG-3) | Potency (OV90) | Potency (PA-1) | Potency (SKOV3) | Potency (Tov-21-G) | Potency (Tov112D)

CC1CC(=O)C2C(O)(C1)CC(O)C13OC1c1c(O)cccc1C(=O)C23O (configuration not stated)
inactive: outcome (NIH3T3) | Potency (C33A) | Potency (CAOV3) | outcome (CASKI) | Potency (Es-2) | Potency (HeLa) | Potency (JEG-3) | Potency (OV90) | Potency (PA-1) | Potency (SKOV3) | Potency (Tov-21-G) | Potency (Tov112D)

FC(F)(F)Oc1ccc(-c2ccc3nnc(C(F)(F)F)n3c2)cc1
inactive: outcome (NIH3T3) | Potency (C33A) | Potency (CAOV3) | outcome (CASKI) | Potency (Es-2) | Potency (Hek293T) | Potency (JEG-3) | Potency (OV90) | Potency (PA-1) | Potency (SKOV3) | Potency (Tov-21-G) | Potency (Tov112D)

NC(=O)[C@@H]1CC[C@H](c2ccc(OCc3ccccc3F)cc2)N1
inactive: outcome (NIH3T3) | Potency (C33A) | Potency (CAOV3) | outcome (CASKI) | Potency (Es-2) | Potency (HeLa) | Potency (Hek293T) | Potency (JEG-3) | Potency (PA-1) | Potency (Tov112D)

C=C(C(=O)O)[C@H]1C[C@]2(C)C(=O)CC[C@]23O[C@H]1C[C@@H]3C
inactive: outcome (NIH3T3) | Potency (C33A) | outcome (CASKI) | Potency (Es-2) | Potency (HeLa) | Potency (Hek293T) | Potency (JEG-3) | Potency (OV90) | Potency (PA-1) | Potency (SKOV3) | Potency (Tov-21-G) | Potency (Tov112D)

COc1cc(C2OCC3(O)C(c4ccc(O[C@@H]5O[C@H](CO)[C@@H](O)[C@H](O)[C@H]5O)c(OC)c4)OCC23O)ccc1O (some centres not stated)
inactive: outcome (NIH3T3) inactive [at 17.4 µM] | Potency (C33A) | Potency (CAOV3) | outcome (CASKI) | Potency (Es-2) | Potency (HeLa) | Potency (JEG-3) | Potency (OV90) | Potency (PA-1) | Potency (SKOV3) | Potency (Tov-21-G) | Potency (Tov112D)

C=Cc1cc2oc(-c3ccc(O)c(F)c3)nc2cc1O
active: Potency (OV90) 25.1 µM
inactive: outcome (NIH3T3) | Potency (C33A) | Potency (CAOV3) | outcome (CASKI) | Potency (Es-2) | Potency (Hek293T) | Potency (JEG-3) | Potency (PA-1) | Potency (SKOV3) | Potency (Tov-21-G) | Potency (Tov112D)

O=C(O)C1(c2ccc(-c3ccc(Cl)c(Cl)c3)c(F)c2)CC1
inactive: outcome (NIH3T3) | Potency (C33A) | outcome (CASKI) | Potency (Es-2) | Potency (HeLa) | Potency (Hek293T) | Potency (JEG-3) | Potency (OV90) | Potency (PA-1) | Potency (SKOV3) | Potency (Tov-21-G) | Potency (Tov112D)

CC(=O)OCC1=CCC2C(C)(C)CCCC2(C)C12CCC(C)(CC(=O)O)O2 (configuration not stated)
inactive: outcome (NIH3T3) | Potency (C33A) | Potency (CAOV3) | outcome (CASKI) | Potency (Es-2) | Potency (HeLa) | Potency (Hek293T) | Potency (OV90) | Potency (PA-1) | Potency (SKOV3) | Potency (Tov-21-G) | Potency (Tov112D)

O=c1[nH]ccc2nc(-c3ccc(CN4CCC(c5nc(-c6ccccn6)n[nH]5)CC4)cc3)c(-c3ccccc3)cc12
inactive: outcome (NIH3T3) | Potency (C33A) | Potency (CAOV3) | outcome (CASKI) | Potency (Es-2) | Potency (HeLa) | Potency (JEG-3) | Potency (OV90) | Potency (PA-1) | Potency (Tov-21-G) | Potency (Tov112D)

O=[N+]([O-])c1cc(Cl)ccc1S(=O)(=O)N1CCN(Cc2ccccc2)CC1
inactive: outcome (NIH3T3) | Potency (C33A) | Potency (CAOV3) | outcome (CASKI) | Potency (Es-2) | Potency (HeLa) | Potency (JEG-3) | Potency (OV90) | Potency (PA-1) | Potency (Tov-21-G) | Potency (Tov112D)

CC1(C)CCC2(C(=O)O)C(O)CC3(C)C(=CCC4C5(C)CCC(OC6OC(CO)C(O)C(O)C6OC6OC(CO)C(O)C(O)C6OC6OCC(O)(CO)C6O)C(C)(C)C5CCC43C)C2C1 (configuration not stated)
inactive: outcome (NIH3T3) inactive [at 9.27 µM] | activity change, negative = cytotoxicity (C33A) -3% [at 11.6 µM] | activity change, negative = cytotoxicity (CAOV3) 12.3% [at 11.6 µM] | activity change, negative = cytotoxicity (CASKI) -10.6% [at 11.6 µM] | activity change, negative = cytotoxicity (Es-2) -1.15% [at 11.6 µM] | activity change, negative = cytotoxicity (Hek293T) 13.1% [at 11.6 µM] | activity change, negative = cytotoxicity (JEG-3) -1.43% [at 11.6 µM] | activity change, negative = cytotoxicity (OV90) -4.37% [at 11.6 µM] | activity change, negative = cytotoxicity (PA-1) -4.82% [at 11.6 µM] | activity change, negative = cytotoxicity (SKOV3) 9.15% [at 11.6 µM] | activity change, negative = cytotoxicity (Tov-21-G) -4.95% [at 11.6 µM] | activity change, negative = cytotoxicity (Tov112D) 1.07% [at 11.6 µM]

C=C1C2CCC3C(CCC4[C@@]3(C)CCC[C@@]4(C)C(=O)O)(C2)[C@@H]1OC(=O)/C(C)=C\C (some centres not stated)
inactive: outcome (NIH3T3) inactive [at 17.4 µM] | Potency (C33A) | Potency (CAOV3) | outcome (CASKI) | Potency (JEG-3) | Potency (OV90) | Potency (SKOV3)

O=C(O)CCc1cc2ccoc2cc1O[C@@H]1O[C@H](CO)[C@@H](O)[C@H](O)[C@H]1O
inactive: outcome (NIH3T3) | Potency (C33A) | Potency (CAOV3) | Potency (Es-2) | Potency (HeLa) | Potency (Hek293T) | Potency (JEG-3) | Potency (OV90) | Potency (SKOV3) | Potency (Tov-21-G) | Potency (Tov112D)

C=C1C(OC(C)=O)CCC2(C)CC3(O)OC(=O)C(C)=C3CC12 (configuration not stated)
inactive: outcome (NIH3T3) | Potency (C33A) | outcome (CASKI) | Potency (Es-2) | Potency (HeLa) | Potency (Hek293T) | Potency (JEG-3) | Potency (OV90) | Potency (PA-1) | Potency (SKOV3) | Potency (Tov-21-G) | Potency (Tov112D)
